12-LOX inh: ALOX12 (human) lipoxygenase inhibition | P18054 | purified 12hLO, xylenol orange hydroperoxide absorbance | Potency, µM (doses to about 108 µM), inactives show at the top dose activity change, negative = inhibition, usual class: inhibitors | actives 1.1% (n = 580,000) | AID 1671190; note: potency is the fitted concentration of half-maximal effect
Target sequence (P18054 whole entry, looked up): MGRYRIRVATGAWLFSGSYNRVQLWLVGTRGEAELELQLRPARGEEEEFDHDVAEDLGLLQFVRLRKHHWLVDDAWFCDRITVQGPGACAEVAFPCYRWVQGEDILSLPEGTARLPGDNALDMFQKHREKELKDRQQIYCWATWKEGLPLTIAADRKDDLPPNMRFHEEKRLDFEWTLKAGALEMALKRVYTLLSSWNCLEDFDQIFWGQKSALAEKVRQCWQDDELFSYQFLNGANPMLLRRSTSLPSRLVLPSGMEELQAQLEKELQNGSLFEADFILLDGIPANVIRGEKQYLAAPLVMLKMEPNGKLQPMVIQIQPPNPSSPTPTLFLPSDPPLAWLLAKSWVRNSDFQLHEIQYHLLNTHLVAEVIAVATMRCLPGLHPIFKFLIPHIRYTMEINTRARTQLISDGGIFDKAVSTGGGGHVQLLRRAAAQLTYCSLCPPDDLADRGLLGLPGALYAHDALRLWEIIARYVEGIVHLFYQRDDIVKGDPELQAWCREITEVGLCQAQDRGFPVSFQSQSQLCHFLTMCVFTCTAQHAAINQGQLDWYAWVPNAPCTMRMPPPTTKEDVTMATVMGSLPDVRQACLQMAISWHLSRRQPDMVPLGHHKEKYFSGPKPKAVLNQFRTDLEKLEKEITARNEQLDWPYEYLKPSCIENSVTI
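Hydroperoxide product was detected by ferrous iron/xylenol orange as the 573 to 405 nm absorbance ratio. Arachidonic acid at 40 uM (final) was turned over for 30 min at room temperature by 150 nM human 12hLO, pH 7.0 Hepes buffer, after 15 min compound preincubation.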
HT1080-NT tox: kills 2HG-producing HT-1080-NT fibrosarcoma cells; HT-1080-NT fibrosarcoma viability, CellTiter-Glo ATP luminescence, 48 h; actives 1.6% (n = 360,000); Potency, µM (doses to about 46.1 µM), without a hit: at the top dose activity, negative = less viability, most hits filed as cytotoxic; AID 686970;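 note: NT is the 2HG producing partner of a matched IDH1 knockdown line; potency is the fitted concentration of half-maximal effect; 0% = DMSO-treated cells and -100% = media-only wells without cells; nearly all actives have a fitted effect of over 55% in size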
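Luminescent CellTiter-Glo readout after 48 hours of compound exposure at 37 degrees C defined viability of HT-1080-NT cells. Activity was normalized to DMSO wells and cell-free media wells; concentration-response curves were fitted and assigned curve classes.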
DT40 TDP1 CPT: DT40-hTDP1 cell growth loss with CPT. actives 12% (n = 420,000). chicken DT40 Tdp1-/-;hTDP1 cells + 20 nM CPT, ATP luminescence, 48 h. Potency, µM (highest dose often 46.2 µM), inactives show at the highest dose activity change, negative = growth inhibition, most hits filed as inhibitors; note: potency is the fitted concentration of half-maximal effect; nearly all actives have a fitted effect of over 55% in size
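Chicken DT40 Tdp1-/- cells stably complemented with human TDP1 were seeded at 400 cells/well in medium containing 20 nM camptothecin, exposed to pin-transferred compounds, and grown at 37 °C for at least 48 hr. Viability was read as ATP luminescence.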
HT1080 IDH1KD tx: HT-1080 IDH1 knockdown cell toxicity (counter line) | HT-1080 IDH1 knockdown viability, ATP luminescence, 48 h | Potency, µM (top dose mostly 46.1 µM), inactives show at the highest dose activity, negative = toxicity, usual class: cytotoxic | actives 2% (n = 360,000) | AID 686971;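 note: potency is the fitted concentration of half-maximal effect; 0% = DMSO wells and -100% = cell-free medium wells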
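Luminescent ATP read-out (CellTiter-Glo, 10 min at room temperature) after 48 h compound exposure at 37 °C gave viability of IDH1-knockdown HT-1080 cells. Activity was normalised to DMSO and cell-free wells, then fitted as concentration-response curves.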
IL-1B inflam inh: inflammasome signaling inhibition, IL-1 beta readout; THP-1 LPS/ATP IL-1B secretion, AlphaLISA, 16 h; active compounds read low; activity change, % at 57.5 µM; actives 4.7% (n = 360,000); AID 743279; in the data active = activity change below about -50%; inconclusive = mostly about -30% to -49%
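Secreted IL-1B measured by AlphaLISA bead assay after 16 h compound exposure of THP-1 cells; compounds (final up to 57.5 uM) added 1 h before LPS (250 ng/mL) and ATP (1.25 mM) stimulation; lower signal means less secretion.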
DT40 TDP1 no CPT: qHTS for Inhibitors of human tyrosyl-DNA phosphodiesterase 1 (TDP1): qHTS in cells in absence of CPT. DT40 Tdp1-/- hTDP1 cells, no CPT, ATP luminescence, 48 h. Potency, µM (series often up to 46.2 µM), for inactives: top-dose activity change, negative = growth inhibition, usual class: inhibitors. actives 15% (n = 420,000); note: potency is the fitted concentration of half-maximal effect; nearly all actives have a fitted effect of over 55% in size
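Luminescent ATP content (CellTiter-Glo) served as the growth readout. Knockout chicken DT40 cells expressing human TDP1 were exposed to compounds without camptothecin for a minimum 48 hr at 37 °C.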
* hit, by the source's call; [ ] = another dose, or the depositor's remark. Only a selection was taken, and hits are over-represented in it overall. Unless noted, calls come from the whole dose curve; as a rule, active = well fitted curve in the direction sought with a large enough effect; inconclusive = small, poorly fitted or top-dose-only effect, or another doubt; inactive = no such curve, though single readings can be large; an effect the other way counts as inactive or inconclusive. Unless noted, % is set by controls: 0 for no effect and ±100 for the full control effect.

How did Cc1nc2cc(-c3ccccc3)nn2c(C)c1CCC(=O)NC(C)c1ccc2c(c1)OCCO2 (configuration not stated) do in these assays?
12-LOX inh: 3%[57.4 µM]; HT1080-NT tox: -6%; DT40 TDP1 CPT: inconclusive; HT1080 IDH1KD tx: -2%; IL-1B inflam inh: 9; DT40 TDP1 no CPT: 18µM*

Results for CON(C)C(=O)CCN(Cc1ccccc1)C(=O)OC(C)(C)C ?
12-LOX inh: inconclusive; HT1080-NT tox: 27%; DT40 TDP1 CPT: inconclusive; HT1080 IDH1KD tx: 9%; IL-1B inflam inh: -3; DT40 TDP1 no CPT: inconclusive

Results for Cn1c(N=Nc2ccccc2)nc2ccccc21 ?
12-LOX inh: inconclusive; HT1080-NT tox: 8.2µM*; DT40 TDP1 CPT: 8.2µM*; HT1080 IDH1KD tx: 10µM*; IL-1B inflam inh: 0; DT40 TDP1 no CPT: 7.3µM*

What do the screens show for `Cc1cccc(C(=O)NCC(=O)NC(C)CCc2ccccc2)c1` (configuration not stated)?
12-LOX inh: -5%; HT1080-NT tox: 14%; DT40 TDP1 CPT: 1%; HT1080 IDH1KD tx: 0%; IL-1B inflam inh: 0; DT40 TDP1 no CPT: 6%

What do the screens show for `CC(=NCCc1c(C)[nH]c2ccc(OC(F)(F)F)cc12)C1=C(O)CC(c2ccccc2)CC1=O` (configuration not stated)?
12-LOX inh: -5%; HT1080-NT tox: inconclusive; DT40 TDP1 CPT: 4.6µM*; HT1080 IDH1KD tx: inconclusive; IL-1B inflam inh: -12; DT40 TDP1 no CPT: 3.3µM*

What do the screens show for `N#Cc1ccc(CSc2ccc(S(=O)(=O)N3CCCCCC3)cn2)cc1`?
12-LOX inh: -3%; HT1080-NT tox: -4%; DT40 TDP1 CPT: inconclusive; HT1080 IDH1KD tx: -20%; IL-1B inflam inh: -5; DT40 TDP1 no CPT: 29µM*

How did Cc1noc(C)c1CN1CCN(C(=O)c2cn(C)nc2-c2ccc3c(c2)OCCCO3)CC1 do in these assays?
12-LOX inh: 19%

How did COc1ccc(C(=O)c2ccccc2)c(OC)c1 do in these assays?
12-LOX inh: 0%

What do the screens show for `COc1ccc(OC)c(NS(=O)(=O)c2ccc(NC(C)=O)cc2)c1`?
12-LOX inh: -11%; HT1080-NT tox: -12%; DT40 TDP1 CPT: -25%; HT1080 IDH1KD tx: -27%; IL-1B inflam inh: 31; DT40 TDP1 no CPT: inconclusive

How did O=C(Cc1ccc(S(=O)(=O)N2CCOCC2)s1)Nc1ccc2c(c1)CCC2 do in these assays?
12-LOX inh: 24%; HT1080-NT tox: -2%; DT40 TDP1 CPT: -20%; HT1080 IDH1KD tx: -26%; IL-1B inflam inh: inconclusive; DT40 TDP1 no CPT: inconclusive

What do the screens show for `COc1ccc(-c2cccc(C(=O)Nc3ccc(OC)c(OC)c3)c2)cc1`?
12-LOX inh: -14%; HT1080-NT tox: inconclusive; DT40 TDP1 CPT: -18%; HT1080 IDH1KD tx: inconclusive; IL-1B inflam inh: 19; DT40 TDP1 no CPT: -20%

What do the screens show for `CC(=O)NCCNc1ncnc2ccc(-c3c(C)noc3C)cc12`?
12-LOX inh: inconclusive; DT40 TDP1 CPT: inconclusive; DT40 TDP1 no CPT: -29%

Results for Cc1nc(C)c(C(=O)N2CCC(c3nnc(Cn4ccnc4)n3C)CC2)o1 ?
12-LOX inh: 29%

How did CCc1nc2ccccc2c(C(=O)OCC(=O)Nc2ccc(NC(C)=O)cc2)c1C do in these assays?
12-LOX inh: 104%; HT1080-NT tox: 0%; DT40 TDP1 CPT: 13µM*; HT1080 IDH1KD tx: -17%; IL-1B inflam inh: -8; DT40 TDP1 no CPT: 21µM*

What do the screens show for `COC(=O)c1cnc(Nc2nc(C(N)COCc3ccccc3)cs2)nc1C(F)(F)F` (configuration not stated)?
12-LOX inh: 5%; HT1080-NT tox: -22%; DT40 TDP1 CPT: inconclusive; HT1080 IDH1KD tx: -12%; IL-1B inflam inh: -25; DT40 TDP1 no CPT: 15µM*

What do the screens show for `CCC(C)NC(=O)COC(=O)c1c[nH]c2ccccc12` (configuration not stated)?
12-LOX inh: 25%

What do the screens show for `Cc1ccc(S(=O)(=O)N(CC(=O)Nc2ccc(F)cc2F)Cc2ccc(F)cc2)cc1`?
12-LOX inh: -20%; DT40 TDP1 CPT: 18µM*; DT40 TDP1 no CPT: 21µM*

What do the screens show for `c1ccc(-c2cc(-c3ccccc3)[o+]c(-c3ccccc3)c2)cc1`?
12-LOX inh: 16µM*

Results for Cc1nc(N2CCCn3nc(CO)cc3C2)c(Cl)c(=O)[nH]1 ?
12-LOX inh: -6%

How did COCc1cn([C@H]2CO[C@H]3[C@@H]2OC[C@H]3OC(=O)Nc2cccc(C(F)(F)F)c2)nn1 do in these assays?
12-LOX inh: 39%[176 µM]

Results for CC1=C(C#N)C(c2cc(Cl)ccc2OC(F)F)C(C#N)=C(C)N1 ?
12-LOX inh: -4%

What do the screens show for `Nc1nc(N)c2c(ccc3nccc32)[nH]1`?
12-LOX inh: 7%; HT1080-NT tox: 5.8µM*; DT40 TDP1 CPT: 1.8µM*; HT1080 IDH1KD tx: 4.6µM*; IL-1B inflam inh: 17; DT40 TDP1 no CPT: 1µM*

How did COc1ccc(CNC(=O)Nc2nc(C(N)Cc3ccc(F)cc3)cs2)cc1 (configuration not stated) do in these assays?
12-LOX inh: -11%; HT1080-NT tox: inconclusive; DT40 TDP1 CPT: inconclusive; HT1080 IDH1KD tx: 13µM*; IL-1B inflam inh: inconclusive; DT40 TDP1 no CPT: 16µM*

How did COC(=O)c1c(-c2cccs2)csc1NC(=O)c1ccc(C(C)C)cc1 do in these assays?
12-LOX inh: -7%; DT40 TDP1 CPT: inconclusive; DT40 TDP1 no CPT: 15µM*

How did OC(COc1ccc(Cl)cc1)CN1C2=NCCCN2c2ccccc21 (configuration not stated) do in these assays?
12-LOX inh: 0%; HT1080-NT tox: inconclusive; DT40 TDP1 CPT: 21µM*; HT1080 IDH1KD tx: inconclusive; IL-1B inflam inh: -17; DT40 TDP1 no CPT: 21µM*
